A short description of assay [1]: E. coli DRC41 culture turbidity changes, primary screen, E. coli filamentation inducer project, strain DRC41, OD650, 48 h (AID 1152).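 Further: E. coli MC1000 strain DRC41 lacking acrAB efflux pump and sulA.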 The following applies: E. coli DRC41 (acrAB sulA), higher = more signal, called active from +8 up or from −8 down.
The nature of assay [2]: small-molecule binders of probe aLefty1, primary screen, biochemical, small-molecule microarray, 635/667 nm fluorescence (AID 1153).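 Further: score merges spot fluorescence with signal-to-noise ratio from the scanned slide images.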 The following applies: higher = more signal.
The nature of assay [3]: PSAC antagonists in infected red cells, primary screen, cell-based, P. falciparum Indochina, OD700, 1 h (AID 1154). The following applies: P. falciparum Indochina infected RBC osmotic lysis, higher = more signal, called active from +8 up or from −8 down.
The nature of assay [4]: PSAC antagonists in infected red cells, primary screen, cell-based, P. falciparum Indochina, OD700, 2 h (AID 1155).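 Further: lysis reports solute entry through the parasite surface anion channel PSAC; channel blockers reduce lysis of infected cells.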 The following applies: P. falciparum Indochina infected erythrocytes, osmotic lysis OD700; higher = more signal, called active from +8 up or from −8 down.
A short description of assay [5]: osmotic lysis modulators in infected erythrocytes, primary screen, PSAC antagonist project, cell-based, P. falciparum Indochina, OD700, 3 h (AID 1156). The following applies: higher = more signal, called active from +8 up or from −8 down.
The nature of assay [6]: PSAC antagonists in infected red cells, primary screen, cell-based, P. falciparum Indochina, OD700, 18 h (AID 1157). The following applies: P. falciparum Indochina infected erythrocytes, osmotic lysis OD700, 18 h; higher = more signal, called active from +8 up or from −8 down.
Assay [7] in a line: modulators of S6 phosphorylation in cells, primary screen, cell-based, A549, cytoblot, luminescence, serum-stimulated (AID 1158).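 Further: serum-stimulated A549 lung adenocarcinoma cells; signal is phosphorylated S6 detected by cytoblot immunostaining with HRP secondary.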 The following applies: A549 phospho-S6 cytoblot, 5 h, higher = more signal.
The target of assay [8] is NADPH oxidase 2 (Homo sapiens) (UniProt P04839). Put plainly: NOX2-dependent H2O2 signal modulators, primary screen, NOX inhibitor project, cell-based, HEK293-NOX2, PMA-stimulated, Amplex Red fluorescence (AID 1159). Further: test concentration not given here. The following applies: 45 min, higher = more signal, called active from +8 up or from −8 down.
For assay [9], the target named is NADPH oxidase 4 (Homo sapiens) (UniProt Q9NPH5). In words: NOX4-dependent H2O2 signal modulators, primary screen, NOX inhibitor project, cell-based, HEK293-NOX4, tetracycline-induced, Amplex Red fluorescence (AID 1160). The following applies: 45 min, higher = more signal, called active from +8 up or from −8 down.
Assay [10] has as its target NADPH oxidase 5 (Homo sapiens) (UniProt Q96PH1). In words: NOX5-dependent H2O2 signal modulators, primary screen, NOX inhibitor project, cell-based, HEK293-NOX5, Amplex Red fluorescence (AID 1161). The following applies: HEK293-NOX5, ionomycin, 45 min, higher = more signal.

“And” between values parts separate entries of the source, which are not always exact repeats. Equal values may be shown once. The source made the active and inactive calls.

NADPH oxidase 5 (Homo sapiens), sequence (Q96PH1 whole entry, looked up): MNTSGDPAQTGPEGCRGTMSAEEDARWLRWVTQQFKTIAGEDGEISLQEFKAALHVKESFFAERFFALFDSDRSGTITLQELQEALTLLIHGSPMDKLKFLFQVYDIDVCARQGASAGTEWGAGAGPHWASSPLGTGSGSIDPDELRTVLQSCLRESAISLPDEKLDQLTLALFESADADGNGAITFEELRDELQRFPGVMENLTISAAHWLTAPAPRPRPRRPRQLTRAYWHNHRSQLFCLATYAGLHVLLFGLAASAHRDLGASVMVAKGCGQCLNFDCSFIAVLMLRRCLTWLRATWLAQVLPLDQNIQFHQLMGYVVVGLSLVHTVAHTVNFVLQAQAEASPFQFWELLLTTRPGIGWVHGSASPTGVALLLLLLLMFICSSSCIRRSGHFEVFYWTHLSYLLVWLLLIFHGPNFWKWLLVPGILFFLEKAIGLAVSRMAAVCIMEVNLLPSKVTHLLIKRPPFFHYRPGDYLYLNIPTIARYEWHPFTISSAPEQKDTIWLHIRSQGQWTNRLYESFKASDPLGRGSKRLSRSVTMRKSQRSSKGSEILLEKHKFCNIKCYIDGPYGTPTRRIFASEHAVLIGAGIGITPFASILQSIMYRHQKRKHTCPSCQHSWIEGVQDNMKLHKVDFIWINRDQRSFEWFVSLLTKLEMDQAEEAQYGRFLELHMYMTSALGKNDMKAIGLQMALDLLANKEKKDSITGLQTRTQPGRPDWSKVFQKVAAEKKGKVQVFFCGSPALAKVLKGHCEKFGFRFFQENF
NADPH oxidase 2 (Homo sapiens), sequence (P04839 whole entry, looked up): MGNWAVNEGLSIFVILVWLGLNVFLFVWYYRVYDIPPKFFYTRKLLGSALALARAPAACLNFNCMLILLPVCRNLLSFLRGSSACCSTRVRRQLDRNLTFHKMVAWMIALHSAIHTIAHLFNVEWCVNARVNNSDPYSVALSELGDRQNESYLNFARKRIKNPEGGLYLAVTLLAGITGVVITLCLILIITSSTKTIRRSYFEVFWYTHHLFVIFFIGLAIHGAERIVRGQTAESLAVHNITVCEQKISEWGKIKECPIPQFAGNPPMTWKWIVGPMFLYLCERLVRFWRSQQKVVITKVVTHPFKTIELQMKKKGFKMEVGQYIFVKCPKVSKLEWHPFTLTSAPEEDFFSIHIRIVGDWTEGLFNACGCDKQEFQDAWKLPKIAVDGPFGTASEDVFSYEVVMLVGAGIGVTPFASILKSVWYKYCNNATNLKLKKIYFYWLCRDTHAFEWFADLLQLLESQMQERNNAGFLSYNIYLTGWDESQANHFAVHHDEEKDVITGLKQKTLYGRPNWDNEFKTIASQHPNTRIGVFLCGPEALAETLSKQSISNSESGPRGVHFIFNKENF
NADPH oxidase 4 (Homo sapiens), sequence (Q9NPH5 whole entry, looked up): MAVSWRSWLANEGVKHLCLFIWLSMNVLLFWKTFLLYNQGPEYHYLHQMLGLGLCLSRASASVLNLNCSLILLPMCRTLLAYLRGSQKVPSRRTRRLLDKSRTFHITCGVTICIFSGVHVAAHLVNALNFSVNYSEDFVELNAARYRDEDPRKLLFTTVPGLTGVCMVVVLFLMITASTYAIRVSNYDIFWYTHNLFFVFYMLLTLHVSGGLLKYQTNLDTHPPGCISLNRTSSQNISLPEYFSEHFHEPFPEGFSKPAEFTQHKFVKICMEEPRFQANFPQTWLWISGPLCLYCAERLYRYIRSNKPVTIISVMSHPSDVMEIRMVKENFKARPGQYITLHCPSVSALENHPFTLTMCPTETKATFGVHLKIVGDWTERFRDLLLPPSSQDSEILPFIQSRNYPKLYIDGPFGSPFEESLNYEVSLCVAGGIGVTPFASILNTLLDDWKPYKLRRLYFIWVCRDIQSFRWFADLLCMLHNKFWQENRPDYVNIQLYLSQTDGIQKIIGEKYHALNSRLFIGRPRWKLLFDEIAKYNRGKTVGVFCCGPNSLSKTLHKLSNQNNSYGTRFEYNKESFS

As to `CCCC[C@@H]1CN2[C@@H](CC[C@@H](C)[C@@H]2c2ccc(Br)cc2)C(=O)O1`, the z-score in assay [1] is -0.247 (inactive) and -1.23 (inactive); in assay [3], 0.952 (inactive) and 1.74 (inactive); in assay [4], -0.255 (inactive) and 0.94 (inactive); in assay [5], 0.0015 (inactive) and -0.273 (inactive); in assay [6], 0.367 (inactive) and 0.443 (inactive); in assay [7], -1.02 and -0.612. The z-score is 1.18 (inactive) and -0.0488 (inactive) in assay [8]; 0.883 (inactive) and 0.821 (inactive) in assay [9]; 0.637 and 0.0426 in [10]. Further, the composite z-score in assay [2] was -0.0601 and -0.0141.

Consider `C[C@@H]1CC[C@H]2C(=O)O[C@H](CN=[N+]=[N-])CN2[C@H]1c1ccc(Br)cc1`, for which the z-score in assay [1] is -1.87 (inactive) and -0.609 (inactive); in assay [3], -0.1 (inactive) and 2.08 (inactive); in [4] it was 0.23 (inactive) and 1.03 (inactive); in assay [5] it was 0.124 (inactive) and 0.564 (inactive); in [6] it was -0.12 (inactive) and 0.491 (inactive); in [7], -0.524 and -0.466. Besides, the z-score was 0.993 (inactive) and 0.995 (inactive) in assay [8]; -0.0537 (inactive) and -0.184 (inactive) in [9]; -0.124 and 0.779 in [10]. In addition, the composite z-score in assay [2] was 0.0457 and -0.284.

In the case of `C=CCN(Cc1ccccc1)C(=O)C1N(CCCCCCO)C(=O)C2C(C(=O)O)C3C=CC21O3` (stereo not given), the z-score in assay [1] was -0.107 (inactive) and 0.999 (inactive); in assay [3], 0.506 (inactive) and 0.459 (inactive); in assay [4], -0.232 (inactive) and -0.314 (inactive); in [5] it was -0.911 (inactive) and -0.362 (inactive); in [6] it was 0.135 (inactive) and 0.161 (inactive); in [7] it was -0.276 and 0.27. In addition, the z-score was 0.498 (inactive) and 0.0836 (inactive) in assay [8]; -0.308 (inactive) and -0.348 (inactive) in assay [9]; 0.751 and 0.232 in [10]. The composite z-score in assay [2] was -0.0508 and -0.101.

For `C=CCN(C(=O)C(c1cccs1)N(C(=O)/C=C\C(=O)O)c1ccc(CCO)cc1)c1ccc(OC)cc1` (stereo not given), the z-score in [1] is 2.16 (inactive) and 0.76 (inactive); in assay [3], 1.73 (inactive) and -1.02 (inactive); in [4], 0.0371 (inactive) and -0.3 (inactive); in assay [5], -0.0439 (inactive) and 0.347 (inactive); in [6], 0.454 (inactive) and -0.0131 (inactive); in assay [7], 0.749 and 0.862. For the same compound, the z-score in assay [8] was -0.147 (inactive) and -0.268 (inactive); in assay [9], -0.649 (inactive) and -1.34 (inactive); in assay [10] it was 0.137 and -0.261. The composite z-score in assay [2] is -0.0186 and -0.229.

`COC(=O)C1=C(C)N(Cc2ccccc2)C2=C(C(=O)c3ccccc3)[C@H](c3ccccc3)[C@@](O)(C(=O)OC)C(=O)N2[C@@H]1c1ccccc1`: the z-score in [1] was 0.809 (inactive) and 0.498 (inactive); in assay [3] it was 1.74 (inactive) and 0.552 (inactive); in [4], 0.852 (inactive) and 0.417 (inactive); in assay [5] it was -0.326 (inactive) and -0.171 (inactive); in [6], 0.442 (inactive) and 0.39 (inactive); in assay [7], 0.533 and -0.266. The z-score in assay [8] is 1.06 (inactive) and 0.0122 (inactive); in [9], 0.59 (inactive) and -0.238 (inactive); in assay [10], 1.59 and 0.157. Further, in assay [2], the composite z-score is -0.234 and -0.168.

Take `C=C[C@H](C)[C@H](O)c1ccc(O)c2ccccc12`: the z-score in assay [1] was 2.14 (inactive) and 2.25 (inactive); in assay [3], 0.656 (inactive) and 0.845 (inactive); in assay [4], -0.627 (inactive) and -0.531 (inactive); in assay [5] it was -0.984 (inactive) and -0.529 (inactive); in assay [6], -0.408 (inactive) and -1.21 (inactive); in [7], 1.13 and 0.885. Besides, the z-score in [8] is -5.4 (inactive) and -5.09 (inactive); in [9], -0.841 (inactive) and -0.878 (inactive); in assay [10], 0.582 and 1.17. In addition, the composite z-score in [2] was -0.31 and -0.201.

Consider `Cc1ccc(S(=O)(=O)N[C@H]2COC(=O)[C@@H](Cc3ccccc3)NC(=O)[C@@H](C)COC(=O)CC=C[C@@H]2C)cc1`, for which the z-score is -0.193 (inactive) and 0.569 (inactive) in [1]; 0.649 (inactive) and 1.51 (inactive) in assay [3]; 0.237 (inactive) and 0.491 (inactive) in [4]; 0.377 (inactive) and 1.9 (inactive) in assay [5]; 0.252 (inactive) and 0.148 (inactive) in assay [6]; 0.0356 and 0.201 in [7]. The z-score in assay [8] was -0.34 (inactive) and 0.252 (inactive); in assay [9], -0.302 (inactive) and -0.127 (inactive); in assay [10] it was 0.189 and 0.00698. In addition, in assay [2], the composite z-score was -0.232 and -0.0645.

For the compound `CCCNC(=O)OC[C@H]1O[C@H](CCON=C(C)CCC(=O)OC[C@H]2O[C@H](C#Cc3ccccc3)C=C[C@@H]2Oc2ccc(C)cc2)C=C[C@@H]1Oc1ccc(OC)cc1`, the z-score in [1] was 0.181 (inactive); in assay [3], 0.77 (inactive); in assay [4], 0.329 (inactive); in assay [5], -0.107 (inactive); in assay [6], 0.097 (inactive); in [7], -0.591. Besides, the figures for the z-score in assay [8], in assay [9] and in assay [10] were 0.333 (inactive), 0.854 (inactive) and -0.746, respectively. Further, in [2], the composite z-score is -0.0917.

Consider `C=CCN(Cc1ccccc1)C(=O)C(c1cccs1)N(C(=O)/C=C\C(=O)O)c1ccc(CCO)cc1` (stereo not given), for which the z-score was 0.906 (inactive) and 0.383 (inactive) in assay [1]; 0.149 (inactive) and -0.674 (inactive) in assay [3]; -0.36 (inactive) and 0.526 (inactive) in assay [4]; 0.0823 (inactive) and -0.0781 (inactive) in [5]; 0.283 (inactive) and 0.306 (inactive) in assay [6]; 1.84 and 0.284 in [7]. In addition, the z-score in assay [8] is -0.228 (inactive) and -0.269 (inactive); in assay [9] it was -0.353 (inactive) and -0.512 (inactive); in assay [10], -0.0714 and -0.0433. The composite z-score in assay [2] was -0.0449 and -0.314.

Values taken from PubChem BioAssay.
